Bioassay records: PubChem BioAssay, several laboratories
MsrA inh = inhibitors of bovine MsrA; purified bovine MsrA, absorbance read-out; inhibition, % at 15.5 µM; hit rate 0.75% among 360,000;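 further: 0% = vehicle wells with enzyme and 100% = reference inhibitor wells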
pCIP destab = compounds decreasing mouse p/CIP protein stability; Q05BA5; F442A p/CIP-EGFP cells, EGFP fluorescence, 16 h; decrease of EGFP signal, % at 10 µM; hit rate 0.01% among 290,000; AID 1984;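 active means EGFP signal decrease of at least 30% at 10 µM or well 3 SD below plate mean, unless failing retest; inactive means the rest, including hits failing retest or dose response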
MsrA act = activates bovine MsrA enzyme; purified bovine MsrA, absorbance read-out; AID 602163; activation, % at 10.6 µM; hit rate 0.3% among 360,000; in the data active means activation above about 7.5%;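 further: 0% = vehicle and 100% = reference activator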
14-3-3 Bad PPI = disrupts binding of bovine 14-3-3 zeta to phospho-Bad peptide | P63103 | TR-FRET 14-3-3zeta/Dy647-pBad peptide displacement, 1 h | inhibition, % at 21.7 µM | hit rate 0.71% among 220,000 | AID 781;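 active means inhibition above about 70%, limit read from the data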;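 further: 0% = full 14-3-3 plus peptide FRET controls and 100% = background without 14-3-3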
Target sequence (P63103 whole entry, looked up): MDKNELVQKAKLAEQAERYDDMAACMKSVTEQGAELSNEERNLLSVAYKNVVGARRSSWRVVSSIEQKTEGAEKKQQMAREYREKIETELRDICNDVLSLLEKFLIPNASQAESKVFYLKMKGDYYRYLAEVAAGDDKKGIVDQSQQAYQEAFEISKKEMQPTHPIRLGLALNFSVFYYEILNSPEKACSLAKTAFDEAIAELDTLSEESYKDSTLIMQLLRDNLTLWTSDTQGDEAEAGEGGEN
MsrA conf = confirmation of bovine MsrA inhibitors; shares compounds with MsrA inh; purified bovine MsrA, absorbance read-out; inhibition, % at 15.5 µM; hit rate 41% among 2,300; AID 651822;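 further: coupled to thioredoxin reductase with NADPH and selenocystamine and DMSO as substrate; 0% = vehicle only and 100% = full effect of reference inhibitor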
An asterisk follows results filed as active; x = no result given. Sampled rows, rich in hits. Any-hit rate of the full collection: about 1.4%. Unless noted, no stated cut-off is given here; in the data, active means inhibition above about 4.5%; inactive means the rest.

SMILES	MsrA inh	pCIP destab	MsrA act	14-3-3 Bad PPI	MsrA conf
Cc1ccc2oc(-c3ccco3)cc(=O)c2c1	7.7*	-7	-6	-6	5.4*
CCCn1cc(CN2CCC(Oc3ccc(C(=O)N4CCCC4)cc3)CC2)c(C)n1	-1	1	-4	x	x
CCn1c(Sc2nc(C)nc3scc(-c4cccs4)c23)n[nH]c1=O	10*	2	-7	0	10.0*
CCCCc1cc(=O)oc2cc(C)cc(OC(C)C(=O)NCc3ccccn3)c12 (stereo not drawn)	6.4*	-3	-3	x	0
COc1cc(/C=N/N=C2/C(=O)Nc3ccccc32)ccc1O	4.9*	9	-5	-13	2
Cc1cc(S(=O)(=O)N2CCCCC2CCNC(=O)C(=O)NCC2CCCO2)ccc1F (stereo not drawn)	1	x	-1	x	x
COC(=O)C1CC(c2ccccc2)N(c2ccccc2)O1 (stereo not drawn)	0	x	-3	x	x
COCCNC(=O)c1cc2cc3ccc(OC)cc3nc2o1	4.8*	-1	-5	x	4
O=C(NC(=S)Nc1ccccc1Cl)C1CC1	7.0*	16	-6	x	4
CCCSc1nnc(NC(=O)CSc2sc3c(O)cc(=O)[nH]c3c2C#N)s1	1	-12	-4	x	x
Cc1nc(/N=C\c2ccc(N(C)C)cc2)sc1C	5.8*	x	-2	x	3
Cc1nc2c(C)cccn2c1/C(O)=C1\C(=O)C(=O)N(CCN(C)C)C1c1ccco1 (stereo not drawn)	4.7*	-2	-9	1	0
O=C(NN=Cc1ccc(O)cc1)C(=O)NN=Cc1ccc(O)cc1	6.1*	x	0	x	2
CC1CCc2c(sc(NC(=O)c3ccco3)c2C(=O)O)C1 (stereo not drawn)	5.8*	-4	-3	x	4.7*
S=c1[nH]nc(Nc2cccc(Cl)c2)s1	2	6	-3	2	x
CCN(CC)c1ccc(CNc2nc3ccccc3n2CC)cc1	-1	-3	-3	1	x
COc1ccccc1/C=C/C=C1N=C(/C=C/c2ccc(Cl)cc2)OC/1=O	2	-7	-4	-1	x
Cc1ccnc(NC(=O)c2cccc(OC(F)F)c2)n1	0	-1	-3	x	x
Cc1cc(/C=C(/C#N)C(=O)O)c(C)n1CCC(C)C	4.8*	-9	-6	-4	3
CSc1ccc(/C=N/NC(=O)c2ccc(O)cc2)cc1	7.9*	-7	-7	-2	5.8*
Cc1[nH]c(=O)[nH]c(=O)c1N(C)C	0	4	-2	15	x
CC1(C2CCC3(C)OC3C2)CO1 (stereo not drawn)	-1	x	-7	x	x
CCOC(=O)c1cnc2c3c(noc13)CCC2	2	x	x	x	x
CCC(C)NC(=O)c1cc2cc3ccc(OC)cc3nc2o1 (stereo not drawn)	5.0*	3	-5	x	5
COCCNC(=O)/C(C#N)=C/C=C/c1ccccc1	7.1*	4	-4	-14	5.3*
SMILES	MsrA inh	pCIP destab	MsrA act	14-3-3 Bad PPI	MsrA conf
COC(=O)C1=C(C)NC(=S)NC1c1cccc(OC)c1 (stereo not drawn)	0	x	x	x	x
Brc1cccc(CN2CCN(c3ncc(Cc4ccccc4)cn3)CC2)n1	-1	x	x	x	x
Oc1ccc(/C=N/Nc2ccc(Cl)nn2)cc1O	4.9*	-13	-10	x	4
Cc1cc(C)cc(N(C(=O)c2ccccn2)C(C(=O)NC2CCCCC2)c2ccncc2)c1 (stereo not drawn)	0	-8	-8	x	x
CCC(c1nc2ccccc2[nH]1)n1c(-c2ccc3cc[nH]c3c2)nc2ccccc21 (stereo not drawn)	0	x	x	x	x
CCc1ccc(NC(=O)CSc2nncn2-c2cccnc2)cc1	-1	-6	-1	x	x
COc1ccccc1/C=C/C1=NC(=C\C=C/c2ccccc2)/C(=O)O1	6.4*	-6	-6	24	2
COc1ccccc1NC(=S)NC(=O)C1CC1	2	-4	-1	-15	x
COc1ccc(/C=C(\C#N)C(=O)N2COCC2(C)C)cc1	5.1*	1	-2	x	3
Nc1n[nH]c(N)c1N=Nc1ccc(Cl)cc1	6.1*	-9	-5	-4	3
Cc1cc(/C=C(\C#N)C(=O)O)c(C)n1-c1ccc(Br)cc1	7.4*	-1	-6	-4	4.8*
O=C(Nc1sc2c(c1C(=O)O)CCCCC2)c1ccco1	6.0*	-10	-1	0	4
COc1ccc2cc3cc(C(=O)NCC4CCCO4)oc3nc2c1 (stereo not drawn)	6.2*	-5	-5	13	4
Cc1ccc(S(=O)(=O)N(C)/N=C/c2ccc(N(C)C)cc2)cc1	6.1*	-10	-2	x	2
NC(=O)c1ccsc1NC(=O)c1coc2ccccc2c1=O	4.7*	-6	-11	-9	1
[O-][N+]1=c2ccc(Nc3ccccc3)cc2=NC12CCCCC2	11*	-25	0	-16	8.6*
CCOC(=O)C1=C(C)NC2=C(C(=O)CCC2)C1c1cn(Cc2ccc(Cl)cc2Cl)nc1-c1ccccc1 (stereo not drawn)	4.7*	3	1	4	3
COc1cc2c(cc1OC)CN(C(=O)C1CCCN1S(=O)(=O)c1ccc(F)cc1)CC2 (stereo not drawn)	-1	-10	-1	x	x
O=c1c(-c2ccccc2)coc2c(CN3CCCC3)c(O)ccc12	5.5*	-3	-5	-14	2
CN(C)S(=O)(=O)c1ccc(C(=O)NNC(=O)C23CC4CC(CC(C4)C2)C3)cc1	0	x	-3	x	x
O=C(O)c1cccc2c1C(=O)c1cc([N+](=O)[O-])cc([N+](=O)[O-])c1-2	5.6*	x	-12	x	4
CCCn1c(C)cc(/C=C(\C#N)C(=O)O)c1C	6.8*	-12	-8	9	4
S=c1[nH]c(-c2ccccc2)cs1	2	-4	-1	-3	x
S=c1[nH]nc(C2CCCCC2)n1/N=C/c1ccccc1Cl	15*	-2	-2	x	12*
CCn1nnc(NC(=O)c2ccco2)n1	-1	3	-3	x	x
SMILES	MsrA inh	pCIP destab	MsrA act	14-3-3 Bad PPI	MsrA conf
COCC(=O)NCC1CCN(C(=O)C(=O)c2cccs2)CC1	0	x	x	x	x
Cc1cc(=O)[nH]c(SCC(=O)NCc2ccc3c(c2)OCO3)n1	-1	-8	-10	x	x
O=C(/C=C/c1c(Cl)nc2ccccn12)N1CCCCC1	7.8*	-1	-4	-5	4
COc1ccc(OC)c2c1sc(=NC(=O)c1ccco1)n2C	3	-11	-2	5	x
Cc1ccc(N=Cc2ccc(N(C)C)cc2)cc1C	3	-11	-6	-4	x
CCc1ccc(N(CC(=O)NCCc2ccccc2)C(=O)CCC(=O)Nc2ccccn2)cc1	3	-4	-9	x	x
O=C(NC12CC3CC(CC(C3)C1)C2)c1cnccn1	0	-4	2	-8	x
CCCCN(CC)CCCNC(=O)CC1Oc2ccccc2NC1=O (stereo not drawn)	1	-9	-2	-8	x
CC(=O)Nc1ccc(S(=O)(=O)N2CCN(c3ccc(C(C)=O)cc3)CC2)cc1	4	x	-1	x	x
